# HP1b binding inh = HTS for Inhibitors of HP1-beta Chromodomain Interactions with Methylated Histone Tails; Potency, µM (doses to about 114 µM), actives largely listed as inhibitors; AlphaScreen HP1-beta / biotin-H3K9me3 peptide binding; 0.56% of 390,000 active; also: nearly all actives have a fitted effect of over 70% in size
#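 HP1-beta protein (50 nM final) preincubated 30 min at room temperature with biotinylated H3(1-18)K9me3 peptide (50 nM) in PBS pH 7.4, 0.01% Tween-20, then compound added for 30 min. AlphaScreen streptavidin donor/nickel chelate acceptor beads (10 ug/mL final), 30 min dark, luminescence read.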
# G9a inh = qHTS Assay for Inhibitors of Histone Lysine Methyltransferase G9a; G9a H3K9 monomethylation, AlphaScreen, 2 h; Potency, µM (titrated, usually from 102 µM), most hits filed as inhibitors; Histone-lysine N-methyltransferase EHMT2 (Homo sapiens), Q96KQ7; 8.8% of 350,000 active; also: nearly all actives have a fitted effect of over 75% in size
#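 Readings reflect AlphaScreen signal from monomethyl-H3K9 antibody detection. HMT at 20 nM; substrate b-H3K9 500 nM; cofactor SAM 20 uM; 2 h RT reaction; compounds tested as titrations in qHTS with 15 min preincubation.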
# PLK1 PBD inh = qHTS for Inhibitors of PLK1-PDB (polo-like kinase 1 - polo-box domain): Primary Screen. Potency, µM, hits mostly inhibitors. 2.8% of 360,000 active. Plk1 PBD binding of FITC phosphopeptide, fluorescence polarization. Serine/threonine-protein kinase PLK1 (Homo sapiens), P53350; also: series mostly up to about 57 µM; nearly all actives have a fitted effect of over 65% in size
# BAZ2B block = qHTS Assay for Inhibitors of BAZ2B; AlphaScreen BAZ2B-H3K14Ac peptide displacement; Potency, µM (titrated, usually from 114 µM), hits mostly inhibitors; 4.4% of 360,000 active; also: nearly all actives have a fitted effect of over 60% in size
#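 Compounds, titrated to a top concentration of 110 uM, were incubated 30 min at room temperature with preformed BAZ2B/acetyl-K14 H3 peptide complex (50 nM each). Proximity signal was measured by AlphaScreen after 20 min with beads.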
# JMJD2A Tudor inh = qHTS Assay for Inhibitors of JMJD2A-Tudor Domain; Potency, µM (doses to about 114 µM), usual class: inhibitors; 4.4% of 390,000 active; AlphaScreen JMJD2A-Tudor / H3K4me3 peptide binding; Lysine-specific demethylase 4A (Homo sapiens), O75164; also: nearly all actives have a fitted effect of over 50% in size
# Sfp PPTase inh = qHTS Assay for Inhibitors of Bacillus subtilis Sfp phosphopantetheinyl transferase (PPTase); 4'-phosphopantetheinyl transferase ffp (Bacillus subtilis), Q9F4F7; Potency, µM, actives largely listed as inhibitors; AID 1490, 2009; Biochemical Sfp PPTase activity, qHTS; 3.5% of 310,000 active;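 also: the enzyme is Sfp with the accession as filed and its product quenches rhodamine fluorescence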
#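 With Hepes-Na pH 7.6 buffer containing 10 mM MgCl2, Sfp (15 nM) modified BHQ-2-YbbR (12.5 uM) using rhodamine-CoA (5 uM). Two reads 30 minutes apart at 525/598 nm yielded each well's rate.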
# Hits are given with their value; n = inactive; u = inconclusive; x = no result given; [ ] = remark or other dose. Shown are actives, neighbours in structure and some others; about 12% of the full set was active somewhere. Calls follow the shape of the dose curve; as a rule, active = well fitted curve in the direction sought with a large enough effect; inconclusive = small, poorly fitted or top-dose-only effect, or another doubt; inactive = no such curve, though single readings can be large; an effect the other way counts as inactive or inconclusive.
SMILES,HP1b binding inh,G9a inh,PLK1 PBD inh,BAZ2B block,JMJD2A Tudor inh,Sfp PPTase inh
O=C1ON=C(c2ccccc2)/C1=C/c1cccnc1,n,45µM,n,n,n,n
COc1ccccc1N1CCN(C(=O)C2CCN(S(=O)(=O)c3cccs3)CC2)CC1,n,n,x,n,n,x
COc1cccc(C(=O)Nc2ccccc2-c2nc3ccccc3s2)c1,n,n,x,n,n,x
COc1cc(NC(=O)CN2C(=O)COc3ccccc32)cc(OC)c1,n,x,n,x,n,x
Cc1ccc(/C=N/n2c(-c3cccnc3)n[nH]c2=S)s1,n,0.79µM,n,n,4.5µM,35µM
CC(CN1CCCCC1)OC(=O)COc1ccc(Cl)cc1 (centres undefined),n,x,24µM,n,u,n
CCC1=C2CC[C@H]3C(=O)N(c4ccccc4)C(=O)[C@H]3[C@H]2[C@@]2(Cc3ccccc3)C(=NCCc3c[nH]c4ccccc34)OC(=O)N2C1=O,x,x,x,x,x,n
CC(=O)c1c(CC(=O)O)[nH]n(-c2nc3ccccc3s2)c1=O,n,u,n,n,79µM,n
O=C(c1ccc(CSc2nc3ccncc3n2Cc2cccc(F)c2)cc1)N1CCCCC1,n,n,x,n,n,x
COc1ccc(N2C(=NC(=O)C3CCCCC3)SC3CS(=O)(=O)CC32)c(OC)c1 (centres undefined),n,n,12µM,n,28µM,n
COc1ccccc1N1C(=O)c2cccc3c(C(=O)O)ccc(c23)C1=O,n,n,n,n,79.4µM,n
O=C(Nc1nnc(S(=O)(=O)N2CCN(c3ccc(F)cc3)CC2)s1)c1ccccc1,n,u,n,n,n,n
N#Cc1cccc(NC(=O)N2CCCC3(CCN(C(=O)c4cnccn4)CC3)C2)c1,x,n[12.7 µM],x,x,x,n
CC(=O)OC1OCCOC1NC(=S)Nc1cccc(C(F)(F)F)c1 (centres undefined),n,n,n,n,n,n
S=c1[nH]nc(COc2ccc(Cl)cc2)n1Cc1ccco1,u,3.55µM,u,u,u,n
CCN1CCS/C1=C/C=C/C1=[N+](CC)CCS1,n,50µM,n,n,u,n
O=C(CCCCl)NC(=S)Nc1ccc(N2CCOCC2)cc1,n,x,n,n,n,u
CCCN(c1ccccc1F)S(=O)(=O)c1c[nH]c(C(=O)OC)c1,n,n,n,n,n,n
CCc1cnc2c(c1SCc1cc(OC)cc(OC)c1)c(=O)n(C)c(=O)n2C,n,n,x,n,n,x
COc1ccc(C(C#N)=Cc2ccccc2OC)cc1,x,x,n,x,x,x
CCCn1c(N2CCN(CC(=O)Nc3ccc4c(c3)OCCO4)CC2)nc2ccccc21,n,50.1µM,n,u,u,n
CCCn1c(N)c(C(=O)CSc2nc(C)nc3sc(C)c(C)c23)c(=O)[nH]c1=O,n,22.4µM,u,n,n,x
Cc1cccc(OC(C)C(=O)NCc2ccc(S(N)(=O)=O)cc2)c1 (centres undefined),n,n,n,n,n,n
COCCNC(=O)C(c1ccc(F)cc1)N(C(=O)CCC(=O)Nc1ccccn1)C1CCCCC1 (centres undefined),n,u,n,n,n,n
Cn1c(=O)c2nc(SCc3ccccc3)n(C)c2n(C)c1=O,n,x,n,x,n,x
SMILES,HP1b binding inh,G9a inh,PLK1 PBD inh,BAZ2B block,JMJD2A Tudor inh,Sfp PPTase inh
COc1ccc(C2(Nc3cccc(C(=O)O)c3C)C(=O)c3ccccc3C2=O)cc1,n,n,x,n,n,x
CCN(CC(=O)NCc1ccc(F)cc1)Cc1cc(=O)n2ccsc2n1,n,45µM,n,n,n,n
Cc1cnc(C(=O)Nc2ccccc2-n2cccc2)cn1,n,u,n,n,u,44.7µM
CCN1CCN(C(=O)Cn2ncc3c([nH]c4ccccc43)c2=O)CC1,n,n,n,n,n,n
COc1cc(-c2nc3cnccn3c2Nc2c(C)cccc2C)ccc1O,n,n[2.33 µM],n,n,n,n
CCOC(=O)c1cc(C#N)c(SCC(=O)c2cc(C#N)c(SC)nc2C)nc1C,n,45µM,n,n,n,16µM
CC(=O)N1/C(=C/c2ccc(N(C)C)cc2)C(=O)c2ccccc21,22.4µM,11.2µM,n,10µM,17.8µM,n
COc1ccc(-n2c(=O)c3ccccc3n(Cc3cccc(C)c3)c2=O)cc1,n,n,x,n,n,x
COc1cccc(CNC(=O)CCC2CCCN(C(=O)c3cc(C4CC4)[nH]n3)C2)c1 (centres undefined),n,u,n,n,n,n
COc1cccc(C(=O)NCCc2csc3nc(-c4ccccc4F)nn23)c1OC,n,n,x,n,n,x
Cc1ccc(C(=O)c2cn(CC(=O)Nc3ccc(C)cc3Cl)c3nc(C)ccc3c2=O)cc1,n,n,x,n,n,x
Cc1ccc(C)c(OCC(=O)Nc2cc(C(=O)O)cc(C(=O)O)c2)c1,n,45µM,n,n,n,n
COc1cc(N=Nc2ccccc2C(=O)O)ccc1O,n,50µM,n,n,n,n
Cc1cc(C)nc(SCC(=O)Nc2ncc(C(F)(F)F)cc2Cl)n1,n,n,n,n,n,n
Cc1occc1-c1nnc(SC(C)C(=O)Nc2ccccc2F)o1 (centres undefined),n,n,n,n,n,x
Cc1c(Cl)cccc1NS(=O)(=O)c1ccc2c(c1)C1C=CCC1C(c1ccc(C(=O)O)cc1)N2 (centres undefined),50µM,2.8µM,11µM,45µM,56µM,u
CSc1nsc(SC)c1NC(=O)N1CCCCC1,n,45µM,n,n,n,n
Fc1ccccc1CSc1nc2ncccc2[nH]1,n,u,19µM,n,n,u
Clc1ccc(-c2csc(=Nc3ccccc3)n2Cc2ccc3c(c2)OCO3)cc1,u,13µM,x,u,u,x
Oc1cc(O)c2c(c1)OC(c1cc(O)c(O)c(O)c1)C(O)C2 (centres undefined),x,u,x,x,x,n
Cc1nn(-c2ccccc2)c2[nH]c(=O)c(CNc3ccc4c(c3)OCCO4)cc12,n,11.2µM,n,35.5µM,u,n
Cc1cnc(CNc2ncncc2-c2c(C)noc2C)cn1,x,n[0.501 µM],x,x,x,n
CCn1c(=O)cc(OCC(=O)NCc2ccc(C)o2)c2ccccc21,n,u,n,n,n,32µM
O=C(Cn1sc2ccccc2c1=O)Nc1ccc(Br)cc1,x,x,3µM,x,x,x
Cc1cc(OCC(=O)Nc2nc3c(s2)CCCC3)cc(C)c1Cl,n,u,x,n,n,x
Cc1ccc(S(=O)(=O)N2CC3(C)CN(S(=O)(=O)c4ccc(C)cc4)CC(C)(C2)C3=O)cc1,n,n[12.7 µM],n,n,n,n

# From PubChem BioAssay
